Experimental data: PubChem BioAssay AID1159580 (chemical genetic matrix, 2015)
“And” between values parts separate entries of the source, which are not always exact repeats. Equal entries are not always repeated. Hit rate of the full screen: of about 5,500 compounds, about 2,000 (36%) were called active. Not shown: some 18% with an inconclusive outcome. Cut-off read from the data, not from the text of the source: active = normalized growth mostly below about 0.91 (no sharp cut-off); inconclusive = no clear call, values can overlap the other calls; inactive = mostly above about 0.92. This is one part of the list.

Assay: chemical genetic growth profiling, strain panel (AID 1159580);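 note: tested at 20 µM; growth read once vehicle control cultures reached saturation at 30 °C; 1 = growth at the plate median or of vehicle wells; lower values mean less growth of the strain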
Conditions: S. cerevisiae deletion strains, growth OD

Measured: normalized growth

CCC(=O)O[C@]1(C(=O)CCl)[C@@H](C)CC2C3CCC4=CC(=O)C=C[C@]4(C)[C@@]3(F)[C@@H](O)C[C@@]21C (stereo not given in full)
inactive: locus YAL013W, strain DEP1, active compounds read low 0.976 | locus YAL021C, strain ccr4, active compounds read low 1.02 | locus YAL026C, strain drs2, active compounds read low 1.02 | locus YAL030W, strain snc1, active compounds read low 1.02 | locus YBL061C, strain skt5, active compounds read low 1.03 | locus YBR009C, strain hhf1, active compounds read low 1.01 | locus YBR021W, strain FUR4, active compounds read low 0.968 | locus YBR023C, strain chs3, active compounds read low 1.02 | locus YBR171W, strain sec66, active compounds read low 1.03 | locus YBR229C, strain ROT2, active compounds read low 0.986 | locus YBR231C, strain swc5, active compounds read low 1.02 | locus YBR279W, strain paf1, active compounds read low 1 | locus YCL011C, strain gbp2, active compounds read low 1.02 | locus YCL016C, strain dcc1, active compounds read low 1.02 | locus YCL029C, strain bik1, active compounds read low 0.96 | locus YCL061C, strain MRC1, active compounds read low 1.03 | locus YCL069W, strain vba3, active compounds read low 1.02 | locus YCR088W, strain abp1, active compounds read low 1.02 | locus YDL005C, strain med2, active compounds read low 1.03 | locus YDL035C, strain GPR1, active compounds read low 0.958 | locus YDL040C, strain nat1, active compounds read low 1.03 | locus YDL074C, strain BRE1, active compounds read low 0.975 | locus YDL101C, strain DUN1, active compounds read low 0.989 | locus YDL134C, strain PPH21, active compounds read low 0.981 | locus YDL185W, strain tfp1, active compounds read low 0.949 | locus YDL192W, strain arf1, active compounds read low 0.982 | locus YDR001C, strain nth1, active compounds read low 1.02 | locus YDR069C, strain doa4, active compounds read low 1.03 | locus YDR101C, strain arx1, active compounds read low 1.01 | locus YDR137W, strain rgp1, active compounds read low 0.99 | locus YDR150W, strain NUM1, active compounds read low 0.975 | locus YDR159W, strain sac3, active compounds read low 1.02 | locus YDR162C, strain NBP2, active compounds read low 0.953 | locus YDR195W, strain ref2 1.02 | locus YDR297W, strain sur2, active compounds read low 1.01 | locus YDR318W, strain mcm21, active compounds read low 0.988 | locus YDR334W, strain swr1, active compounds read low 1.01 | locus YDR335W, strain msn5, active compounds read low 1.02 | locus YDR388W, active compounds read low 0.987 | locus YDR392W, strain spt3, active compounds read low 1.03 | locus YDR502C, strain sam2, active compounds read low 0.963 | locus YEL003W, strain gim4, active compounds read low 1.01 | locus YEL037C, strain rad23, active compounds read low 1.02 | locus YEL061C, strain CIN8 (second series), active compounds read low 1.02 | locus YEL061C, strain CIN8, active compounds read low 0.985 | locus YER015W, strain faa2, active compounds read low 1.01 | locus YER016W, strain bim1, active compounds read low 1.01 | locus YER110C, active compounds read low 0.971 | locus YER111C, strain swi4, active compounds read low 1.02 | locus YER155C, strain BEM2 (second series), active compounds read low 1.07 | locus YER155C, strain BEM2, active compounds read low 0.987 | locus YER167W, strain BCK2, active compounds read low 0.986 | locus YFR010W, strain ubp6, active compounds read low 1.02 | locus YGL078C, strain dbp3, active compounds read low 0.978 | locus YGL086W, strain mad1, active compounds read low 0.973 | locus YGL167C, strain pmr1, active compounds read low 1.03 | locus YGL173C, strain kem1, active compounds read low 1.05 | locus YGL227W, strain vid30, active compounds read low 1.04 | locus YGL240W, strain doc1, active compounds read low 1.02 | locus YGL248W, strain PDE1, active compounds read low 1.02 | locus YGL253W, strain hxk2, active compounds read low 1 | locus YGR078C, strain PAC10, active compounds read low 0.999 | locus YGR135W, strain pre9, active compounds read low 0.974 | locus YGR229C, strain SMI1, active compounds read low 0.971 | locus YGR252W, strain gcn5, active compounds read low 1.04 | locus YHR013C, strain ard1, active compounds read low 1.03 | locus YHR027C, strain rpn1, active compounds read low 1.01 | locus YHR030C, strain SLT2, active compounds read low 0.974 and 0.963 | locus YHR079C, strain IRE1 (second series), active compounds read low 0.98 | locus YHR079C, strain IRE1, active compounds read low 0.957 | locus YHR094C, strain hxt1, active compounds read low 0.972 | locus YHR129C, strain ARP1, active compounds read low 0.993 | locus YHR142W, strain chs7, active compounds read low 1.01 | locus YHR200W, strain rpn10, active compounds read low 0.977 | locus YIL066C, strain RNR3, active compounds read low 0.985 | locus YIL073C, strain SPO22, active compounds read low 0.876 | locus YIL125W, strain kgd1, active compounds read low 0.985 | locus YIR030C, strain dcg1, active compounds read low 0.985 | locus YJL092W, strain hpr5, active compounds read low 1.02 | locus YJL095W, strain BCK1 (second series), active compounds read low 1.03 | locus YJL095W, strain BCK1, active compounds read low 1.05 and 0.971 | locus YJL115W, strain asf1, active compounds read low 1.04 | locus YJL129C, strain trk1, active compounds read low 1.01 | locus YJL134W, strain LCB3, active compounds read low 0.981 | locus YJL154C, strain vps35, active compounds read low 1.01 | locus YJL164C, strain tpk1, active compounds read low 1.03 | locus YJL166W, strain qcr8, active compounds read low 1.03 | locus YJL168C, strain set2, active compounds read low 1 | locus YJL187C, strain SWE1 (second series), active compounds read low 1 | locus YJL187C, strain SWE1, active compounds read low 1.02
